Source: PubChem BioAssay
SSB-PriA inh – inhibitors of Klebsiella pneumoniae PriA binding to SSB C-terminal tail, primary screen, biochemical, AlphaScreen. AlphaScreen SSBct-PriA binding, biotinylated peptide. inhibition, % at 33 µM. PriA–SSB C-terminal tail interaction (Klebsiella pneumoniae). 430,000 compounds, 0.6% hits; in the data active = inhibition mostly above about 37%, no sharp cut-off; inactive = mostly below about 20%;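 note: plate controls were negative control peptide for no effect and reference peptide for full effect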
VHR inh abs – VHR1 phosphatase inhibitors, primary screen, biochemical, absorbance, uHTS | recombinant VHR phosphatase, pNPP absorbance | inhibition, % at 13.3 µM | 290,000 compounds, 0.52% hits; in the data active = inhibition above about 50%
Target sequence (P51452 whole entry, looked up): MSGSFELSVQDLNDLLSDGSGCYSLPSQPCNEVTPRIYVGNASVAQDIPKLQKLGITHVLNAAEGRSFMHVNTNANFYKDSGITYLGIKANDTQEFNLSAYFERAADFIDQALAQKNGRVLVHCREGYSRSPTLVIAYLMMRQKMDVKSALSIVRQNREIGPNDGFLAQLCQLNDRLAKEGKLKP
Sa RN4220 lethal – growth inhibition of S. aureus RN4220, primary screen, OD600 | AID 1259311, 2017 | inhibition, % (test concentration not listed) | 330,000 compounds, 0.33% hits | 16 h; in the data active = inhibition above about 85%;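 note: plate controls were untreated cells for no effect and reference antibiotic for full effect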
ugtP null kill – growth inhibition of ugtP-null S. aureus, primary screen, RN4220 ugtP deletion, OD600. 16 h. growth inhibition, % (test concentration not listed). 330,000 compounds, 0.54% hits; in the data active = growth inhibition above about 68%;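 note: plate controls were untreated wells for no effect and antibiotic for full effect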
PfHsp40 rescue – rescue of yeast from PfHsp40 toxicity, primary screen, S. cerevisiae, ATP luminescence. S. cerevisiae expressing PfHsp40, growth rescue. growth rescue, % at 12.5 µM. 340,000 compounds, 0.68% hits; in the data active = growth rescue above about 28%, passing the limit was not always enough; inconclusive = no clear call, values can overlap the other calls;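 note: yeast W303a lacking pdr1 and pdr3 grown in galactose medium; growth measured after three days at 30 °C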
Mtb hypoxia inh – PubChem AID 1159583. M. tuberculosis hypoxia-regulated fluorescent reporter, fluorescence. fluorescence inhibition, % (test concentration not listed). 300,000 compounds, 0.1% hits; in the data active = fluorescence inhibition mostly above about 23%, no sharp cut-off; inactive = mostly below about 17%
Numbers without * were called inactive. Sampled rows, rich in hits. Any-hit rate of the full collection: about 1.8%.

`COc1ccc(CCNC(=O)C2CSCCC(=O)N2)cc1OC` (stereo unspecified) gave SSB-PriA inh 6.0.
CCOC(=O)Cn1c(Cl)c(C=O)sc1=O was read as SSB-PriA inh 1.0.
`Cc1ccc(CN2CCCN(Cc3ccc(F)cc3Cl)S2(=O)=O)cc1` gave SSB-PriA inh -12.7, VHR inh abs 52.6*, Sa RN4220 lethal 1.9, ugtP null kill 6.0, PfHsp40 rescue -0.4 and Mtb hypoxia inh -8.2.
O=C(Nc1ccn(Cc2c(F)c(F)c(F)c(F)c2F)n1)c1ccc(COc2ccccc2Cl)cc1 was read as SSB-PriA inh -17.9, VHR inh abs 51.6*, Sa RN4220 lethal -0.4, ugtP null kill -22.8, PfHsp40 rescue -1.0 and Mtb hypoxia inh 3.8.
`O=C(NNC(=S)Nc1cccc(C(F)(F)F)c1)c1ccc(Cl)cc1Cl` gave SSB-PriA inh -9.6, VHR inh abs -13.1, Sa RN4220 lethal 47.5, ugtP null kill 25.1, PfHsp40 rescue 35.7* and Mtb hypoxia inh 11.6.
For COc1ccccc1NC(=O)c1ccc(NC(=O)CN2CCCC2)cc1 the results were SSB-PriA inh 46.7*, VHR inh abs 21.7, Sa RN4220 lethal 14.5, ugtP null kill 2.1, PfHsp40 rescue 1.7 and Mtb hypoxia inh 10.6.
For Cc1cc2cc(CNS(=O)(=O)c3ccc4ccccc4c3)ccc2n1C the results were SSB-PriA inh 28.4, VHR inh abs 2.4, Sa RN4220 lethal -8.2, ugtP null kill -11.3, PfHsp40 rescue -0.7 and Mtb hypoxia inh 3.2.
For Cc1noc(C)c1CC(=O)NCC#CCOc1ccc2c(c1)OCO2 the results were SSB-PriA inh -1.0.
COc1ccc(-c2coc3cc(OCCN4CCC(C(N)=O)CC4)ccc3c2=O)cc1OC was read as SSB-PriA inh -7.0.
CCOC(=O)c1cccc(NC(=O)/C=C/c2cccc([N+](=O)[O-])c2)c1 was read as SSB-PriA inh 2.7, VHR inh abs 19.7, Sa RN4220 lethal 0.6, ugtP null kill -13.9, PfHsp40 rescue 1.3 and Mtb hypoxia inh 6.1.
C[C@@H](C(=O)NCc1ccco1)N1C(=O)N2CCc3c([nH]c4ccccc34)[C@@]2(C)C1=O was read as SSB-PriA inh 47.1*, VHR inh abs 16.6, Sa RN4220 lethal 6.3, ugtP null kill 13.2 and PfHsp40 rescue -0.3.
`CCCc1ccc(Oc2c(-c3ccc(O)c(C)c3O)n[nH]c2C)cc1` gave SSB-PriA inh 6.4, VHR inh abs 10.5, Sa RN4220 lethal 76.8, ugtP null kill 96.9*, PfHsp40 rescue 2.6 and Mtb hypoxia inh 4.9.
Screening O=C(c1ccc(OC(F)(F)F)cc1)N1CCN(c2nc(-c3ccsc3)cs2)CC1 returned SSB-PriA inh 4.0.
CCOC(=O)c1ccccc1NC(=O)CSc1ccc(-c2ccccn2)nn1 was read as SSB-PriA inh 23.1, VHR inh abs 12.5, Sa RN4220 lethal 5.2, ugtP null kill 12.7, PfHsp40 rescue 210.9* and Mtb hypoxia inh 13.1.
Screening C=CCN1C(=O)C(C)(C)COc2cc(NC(=O)CC)ccc21 returned SSB-PriA inh 4.0.
Screening COc1ccc(NS(=O)(=O)c2nnc(NC(=O)c3ccccc3F)s2)cc1 returned SSB-PriA inh 100.1*, VHR inh abs 1.6, Sa RN4220 lethal 2.8, ugtP null kill 8.7, PfHsp40 rescue 0.6 and Mtb hypoxia inh 3.0.
Fc1ccc(NC(=S)NN=Cc2ccc(F)c(F)c2)cc1 was read as SSB-PriA inh -2.3, Sa RN4220 lethal 1.7, ugtP null kill 7.0 and Mtb hypoxia inh 14.1.
Screening N#C/C(=C\N1CCN(c2ccc(F)cc2)CC1)C(=O)NCc1ccccc1 returned SSB-PriA inh -5.0.
`Cc1[nH]n2c(=O)cc(C(C)C)nc2c1-c1ccccc1` gave SSB-PriA inh -6.1, VHR inh abs 0.1, Sa RN4220 lethal -3.1, ugtP null kill -4.6, PfHsp40 rescue 1.9 and Mtb hypoxia inh 1.9.
For COc1ccc(C=NNC(=O)COc2cc(C)cc(C)c2)cc1COC(C)=O the results were SSB-PriA inh -11.2, Sa RN4220 lethal 0.0, ugtP null kill 93.4* and Mtb hypoxia inh 6.6.
`CC(C)CCOc1ccc(/C=C2\CCn3c2nc2cc(C(=O)O)ccc2c3=O)cc1` gave SSB-PriA inh -6.0, VHR inh abs 56.3*, Sa RN4220 lethal 12.3, ugtP null kill 16.2, PfHsp40 rescue -1.0 and Mtb hypoxia inh 1.3.
CS(=O)(=O)N1CCN(c2ccc(NC(=S)NC(=O)c3ccc4c(c3)OCO4)cc2)CC1 was read as SSB-PriA inh -11.9, VHR inh abs 10.6, Sa RN4220 lethal 6.6, ugtP null kill 92.7*, PfHsp40 rescue 0.0 and Mtb hypoxia inh -2.2.
For CC1(C(=O)Nc2nnc(C(C)(C)C)s2)Cc2ccccc2C(=O)O1 (stereo unspecified) the results were SSB-PriA inh -14.5, VHR inh abs 52.7*, Sa RN4220 lethal 2.8, ugtP null kill 8.7, PfHsp40 rescue -1.6 and Mtb hypoxia inh 7.8.
Cc1ccc(CNC(=O)c2cn(C)c3ccc(S(=O)(=O)N4CCOCC4)cc3c2=O)cc1 was read as SSB-PriA inh -11.6, VHR inh abs 52.1*, Sa RN4220 lethal 0.7, ugtP null kill -0.6, PfHsp40 rescue 1.6 and Mtb hypoxia inh 5.6.
`COc1ccc(-c2noc(CNC(=O)CN)n2)cc1` gave SSB-PriA inh 0.0.
Screening O=C(Nc1nnc(C2CCCO2)s1)c1ccccn1 (stereo unspecified) returned SSB-PriA inh 110.0*.
Screening Cc1cccc(CCNc2nc3ccccc3n3nnnc23)c1 returned SSB-PriA inh -6.2, VHR inh abs 22.8, Sa RN4220 lethal 6.5, ugtP null kill -4.9, PfHsp40 rescue 0.2 and Mtb hypoxia inh -3.1.
`CC(C)(C)c1csc(NN=Cc2ccc(O)cc2)n1` gave SSB-PriA inh 19.4, Sa RN4220 lethal 15.7, ugtP null kill 24.7 and Mtb hypoxia inh 33.8*.
S=C1NC[C@H](Cc2ccccc2)N1CCCCC1CCCCC1 was read as SSB-PriA inh 2.6, VHR inh abs 6.7 and PfHsp40 rescue 63.6*.
For O=S(=O)(NCC1CCN(c2nc3ccccc3o2)CC1)c1cccc2ccccc12 the results were SSB-PriA inh 1.0.
For O=C(NN=Cc1ccco1)c1ccccn1 the results were SSB-PriA inh 59.6*, Sa RN4220 lethal 2.3, ugtP null kill -2.9 and Mtb hypoxia inh 1.9.
For COc1ccc(N2CCC(CNC(=O)Nc3ccc(Cl)cc3)C2)cc1 (stereo unspecified) the results were SSB-PriA inh -6.7, VHR inh abs 52.1*, Sa RN4220 lethal 2.9, ugtP null kill -8.8, PfHsp40 rescue -1.1 and Mtb hypoxia inh 6.7.
For COc1cccc(CSc2nc3ccccc3cc2C=O)c1 the results were SSB-PriA inh -5.8, VHR inh abs -1.1, Sa RN4220 lethal -6.4, ugtP null kill 97.8* and PfHsp40 rescue 0.7.
`O=[N+]([O-])c1cccc(C=NNc2ccc3ccccc3n2)c1O` gave SSB-PriA inh 7.4 and PfHsp40 rescue 240.9*.
Cn1cccc1Cc1nnc(SCC(=O)Nc2ccccc2F)n1-c1ccccc1 was read as SSB-PriA inh 37.0*.
